Values joined by “and” are separate entries in the source; they are usually repeats but may differ in a detail not shown here. Equal values may be shown once. Among all 5,500 compounds or so, about 2,000 (36%) were called active. Roughly 18% stayed inconclusive and do not appear here. No stated cut-off is given here; in the data, active means normalized growth mostly below about 0.91 (no sharp cut-off); inconclusive means no clear call, values can overlap the other calls; inactive means mostly above about 0.92. This is one part of the list.
Assay: chemical genetic growth profiling, strain panel (AID 1159580);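 further: tested at 20 µM; growth read once vehicle control cultures reached saturation at 30 °C; 1 = growth at the plate median or of vehicle wells; lower values mean less growth of the strain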
Conditions: S. cerevisiae deletion strains, growth OD

Measured: normalized growth

CCCN1C[C@H](CSC)C[C@@H]2c3cccc4[nH]cc(c34)C[C@H]21
inactive: locus YAL013W, strain DEP1, active compounds read low 0.997 | locus YAL021C, strain ccr4, active compounds read low 0.978 | locus YAL026C, strain drs2, active compounds read low 1.02 | locus YAL030W, strain snc1, active compounds read low 1.02 | locus YBL061C, strain skt5, active compounds read low 1.01 | locus YBR009C, strain hhf1, active compounds read low 1.02 | locus YBR021W, strain FUR4, active compounds read low 0.965 | locus YBR023C, strain chs3, active compounds read low 0.998 | locus YBR171W, strain sec66, active compounds read low 1.02 | locus YBR229C, strain ROT2, active compounds read low 1 | locus YBR231C, strain swc5, active compounds read low 1.01 | locus YBR279W, strain paf1, active compounds read low 0.996 | locus YCL011C, strain gbp2, active compounds read low 1.02 | locus YCL016C, strain dcc1, active compounds read low 1.01 | locus YCL029C, strain bik1, active compounds read low 1.02 | locus YCL069W, strain vba3, active compounds read low 1.01 | locus YCR088W, strain abp1, active compounds read low 1.01 | locus YDL005C, strain med2, active compounds read low 0.994 | locus YDL035C, strain GPR1, active compounds read low 0.992 | locus YDL040C, strain nat1, active compounds read low 0.996 | locus YDL074C, strain BRE1, active compounds read low 0.975 | locus YDL101C, strain DUN1, active compounds read low 0.992 | locus YDL134C, strain PPH21, active compounds read low 1.01 | locus YDL185W, strain tfp1, active compounds read low 1.02 | locus YDL192W, strain arf1, active compounds read low 1.02 | locus YDR001C, strain nth1, active compounds read low 1.01 | locus YDR069C, strain doa4, active compounds read low 0.994 | locus YDR101C, strain arx1, active compounds read low 1 | locus YDR137W, strain rgp1, active compounds read low 1.1 | locus YDR150W, strain NUM1, active compounds read low 0.989 | locus YDR159W, strain sac3, active compounds read low 0.989 | locus YDR162C, strain NBP2, active compounds read low 0.97 | locus YDR195W, strain ref2 1.03 | locus YDR297W, strain sur2, active compounds read low 1.01 | locus YDR318W, strain mcm21, active compounds read low 1.03 | locus YDR334W, strain swr1, active compounds read low 1.02 | locus YDR335W, strain msn5, active compounds read low 1.02 | locus YDR388W, active compounds read low 1.02 | locus YDR392W, strain spt3, active compounds read low 1.02 | locus YDR502C, strain sam2, active compounds read low 1.01 | locus YEL003W, strain gim4, active compounds read low 1.01 | locus YEL037C, strain rad23, active compounds read low 1.01 | locus YEL061C, strain CIN8 (second series), active compounds read low 1.02 | locus YEL061C, strain CIN8, active compounds read low 0.999 | locus YER015W, strain faa2, active compounds read low 1.01 | locus YER016W, strain bim1, active compounds read low 1.02 | locus YER110C, active compounds read low 1.02 | locus YER111C, strain swi4, active compounds read low 1.01 | locus YER155C, strain BEM2 (second series), active compounds read low 0.999 | locus YER155C, strain BEM2, active compounds read low 1 | locus YER167W, strain BCK2, active compounds read low 1 | locus YFR010W, strain ubp6, active compounds read low 0.987 | locus YGL078C, strain dbp3, active compounds read low 1.01 | locus YGL086W, strain mad1, active compounds read low 1.02 | locus YGL167C, strain pmr1, active compounds read low 1.02 | locus YGL173C, strain kem1, active compounds read low 1 | locus YGL227W, strain vid30, active compounds read low 1.01 | locus YGL240W, strain doc1, active compounds read low 0.991 | locus YGL248W, strain PDE1, active compounds read low 0.998 | locus YGL253W, strain hxk2, active compounds read low 1.01 | locus YGR078C, strain PAC10, active compounds read low 0.988 | locus YGR135W, strain pre9, active compounds read low 0.985 | locus YGR229C, strain SMI1, active compounds read low 0.984 | locus YGR252W, strain gcn5, active compounds read low 1.06 | locus YHR013C, strain ard1, active compounds read low 1 | locus YHR027C, strain rpn1, active compounds read low 1.02 | locus YHR030C, strain SLT2, active compounds read low 1.01 and 1.02 | locus YHR079C, strain IRE1 (second series), active compounds read low 1.01 | locus YHR079C, strain IRE1, active compounds read low 1.04 | locus YHR094C, strain hxt1, active compounds read low 1.02 | locus YHR129C, strain ARP1, active compounds read low 1 | locus YHR142W, strain chs7, active compounds read low 1.02 | locus YHR200W, strain rpn10, active compounds read low 1.01 | locus YIL066C, strain RNR3, active compounds read low 1.01 | locus YIL073C, strain SPO22, active compounds read low 1.08 | locus YIL125W, strain kgd1, active compounds read low 1 | locus YIR030C, strain dcg1, active compounds read low 1.01 | locus YJL092W, strain hpr5, active compounds read low 1.01 | locus YJL095W, strain BCK1 (second series), active compounds read low 1.01 | locus YJL095W, strain BCK1, active compounds read low 0.975 and 1.04 | locus YJL115W, strain asf1, active compounds read low 1.02 | locus YJL129C, strain trk1, active compounds read low 1.03 | locus YJL134W, strain LCB3, active compounds read low 0.993 | locus YJL154C, strain vps35, active compounds read low 1.01 | locus YJL164C, strain tpk1, active compounds read low 1.01 | locus YJL166W, strain qcr8, active compounds read low 1.01 | locus YJL168C, strain set2, active compounds read low 1.03 | locus YJL187C, strain SWE1 (second series), active compounds read low 1 | locus YJR043C, strain POL32, active compounds read low 1 | locus YJR066W, strain TOR1, active compounds read low 0.985 | locus YJR075W, strain HOC1, active compounds read low 0.98

Reference: PubChem BioAssay AID1159580 (chemical genetic matrix, 2015)
